Source: PubChem BioAssay AID1159580 (chemical genetic matrix, 2015)
Several values for one entry are separate records, joined by “and”; a condition that tells them apart may be missing. Equal entries are not always repeated. Hit rate of the full screen: of about 5,500 compounds, about 2,000 (36%) were called active. Another 18% or so got no clear call; they are omitted. No stated cut-off is given here; in the data, active means normalized growth mostly below about 0.91 (no sharp cut-off); inconclusive means no clear call, values can overlap the other calls; inactive means mostly above about 0.92. Some of the results follow.

Experiment: chemical genetic growth profiling, strain panel (AID 1159580);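 further: tested at 20 µM; growth read once vehicle control cultures reached saturation at 30 °C; 1 = growth at the plate median or of vehicle wells; lower values mean less growth of the strain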
Conditions: S. cerevisiae deletion strains, growth OD

Measured: normalized growth

Clc1ccc(COC(Cn2ccnc2)c2ccc(Cl)cc2Cl)c(Cl)c1 (configuration not stated)
active: locus YAL013W, strain DEP1, active compounds read low 0.0568 | locus YAL021C, strain ccr4, active compounds read low 0.0668 | locus YAL026C, strain drs2, active compounds read low 0.0674 | locus YAL030W, strain snc1, active compounds read low 0.0581 | locus YBL061C, strain skt5, active compounds read low 0.0608 | locus YBR009C, strain hhf1, active compounds read low 0.0655 | locus YBR021W, strain FUR4, active compounds read low 0.0874 | locus YBR023C, strain chs3, active compounds read low 0.0682 | locus YBR171W, strain sec66, active compounds read low 0.0803 | locus YBR229C, strain ROT2, active compounds read low 0.0268 | locus YBR231C, strain swc5, active compounds read low 0.0764 | locus YBR279W, strain paf1, active compounds read low 0.0803 | locus YCL011C, strain gbp2, active compounds read low 0.0572 | locus YCL016C, strain dcc1, active compounds read low 0.0647 | locus YCL029C, strain bik1, active compounds read low 0.0612 | locus YCL061C, strain MRC1, active compounds read low 0.065 | locus YCL069W, strain vba3, active compounds read low 0.0638 | locus YCR088W, strain abp1, active compounds read low 0.0654 | locus YDL005C, strain med2, active compounds read low 0.0803 | locus YDL035C, strain GPR1, active compounds read low 0.0505 | locus YDL040C, strain nat1, active compounds read low 0.0613 | locus YDL074C, strain BRE1, active compounds read low 0.0763 | locus YDL101C, strain DUN1, active compounds read low 0.0503 | locus YDL134C, strain PPH21, active compounds read low 0.0516 | locus YDL185W, strain tfp1, active compounds read low 0.0554 | locus YDL192W, strain arf1, active compounds read low 0.0597 | locus YDR001C, strain nth1, active compounds read low 0.0613 | locus YDR069C, strain doa4, active compounds read low 0.065 | locus YDR101C, strain arx1, active compounds read low 0.0587 | locus YDR137W, strain rgp1, active compounds read low 0.111 | locus YDR150W, strain NUM1, active compounds read low 0.0575 | locus YDR159W, strain sac3, active compounds read low 0.0885 | locus YDR162C, strain NBP2, active compounds read low 0.0451 | locus YDR195W, strain ref2 0.126 | locus YDR297W, strain sur2, active compounds read low 0.0574 | locus YDR318W, strain mcm21, active compounds read low 0.0643 | locus YDR334W, strain swr1, active compounds read low 0.0662 | locus YDR335W, strain msn5, active compounds read low 0.0617 | locus YDR388W, active compounds read low 0.056 | locus YDR392W, strain spt3, active compounds read low 0.101 | locus YDR502C, strain sam2, active compounds read low 0.0624 | locus YEL003W, strain gim4, active compounds read low 0.0564 | locus YEL037C, strain rad23, active compounds read low 0.0601 | locus YEL061C, strain CIN8 (second series), active compounds read low 0.0638 | locus YEL061C, strain CIN8, active compounds read low 0.0482 | locus YER015W, strain faa2, active compounds read low 0.0604 | locus YER016W, strain bim1, active compounds read low 0.0607 | locus YER110C, active compounds read low 0.0744 | locus YER111C, strain swi4, active compounds read low 0.0809 | locus YER155C, strain BEM2 (second series), active compounds read low 0.0947 | locus YER155C, strain BEM2, active compounds read low 0.0667 | locus YER167W, strain BCK2, active compounds read low 0.0577 | locus YFR010W, strain ubp6, active compounds read low 0.0709 | locus YGL078C, strain dbp3, active compounds read low 0.0696 | locus YGL086W, strain mad1, active compounds read low 0.0583 | locus YGL167C, strain pmr1, active compounds read low 0.0799 | locus YGL173C, strain kem1, active compounds read low 0.072 | locus YGL227W, strain vid30, active compounds read low 0.067 | locus YGL240W, strain doc1, active compounds read low 0.0883 | locus YGL248W, strain PDE1, active compounds read low 0.0461 | locus YGL253W, strain hxk2, active compounds read low 0.0558 | locus YGR078C, strain PAC10, active compounds read low 0.0558 | locus YGR135W, strain pre9, active compounds read low 0.0676 | locus YGR229C, strain SMI1, active compounds read low 0.0622 | locus YGR252W, strain gcn5, active compounds read low 0.155 | locus YHR013C, strain ard1, active compounds read low 0.106 | locus YHR027C, strain rpn1, active compounds read low 0.0625 | locus YHR030C, strain SLT2, active compounds read low 0.0509 and 0.102 | locus YHR079C, strain IRE1 (second series), active compounds read low 0.0623 | locus YHR079C, strain IRE1, active compounds read low 0.124 | locus YHR094C, strain hxt1, active compounds read low 0.0654 | locus YHR129C, strain ARP1, active compounds read low 0.0576 | locus YHR142W, strain chs7, active compounds read low 0.0767 | locus YHR200W, strain rpn10, active compounds read low 0.0606 | locus YIL066C, strain RNR3, active compounds read low 0.0442 | locus YIL073C, strain SPO22, active compounds read low 0.115 | locus YIL125W, strain kgd1, active compounds read low 0.0693 | locus YIR030C, strain dcg1, active compounds read low 0.0593 | locus YJL092W, strain hpr5, active compounds read low 0.061 | locus YJL095W, strain BCK1 (second series), active compounds read low 0.059 | locus YJL095W, strain BCK1, active compounds read low 0.0515 and 0.106 | locus YJL115W, strain asf1, active compounds read low 0.0748 | locus YJL129C, strain trk1, active compounds read low 0.0933 | locus YJL134W, strain LCB3, active compounds read low 0.0457 | locus YJL154C, strain vps35, active compounds read low 0.062 | locus YJL164C, strain tpk1, active compounds read low 0.0667 | locus YJL166W, strain qcr8, active compounds read low 0.0609 | locus YJL168C, strain set2, active compounds read low 0.0574 | locus YJL187C, strain SWE1 (second series), active compounds read low 0.0406 | locus YJL187C, strain SWE1, active compounds read low 0.0602 | locus YJR043C, strain POL32, active compounds read low 0.0602 | locus YJR066W, strain TOR1, active compounds read low 0.0025
